# In the library only some 5.2% were active in any assay of this set; here they are far more common.
# FBPA coupling cs – qHTS Assay for Inhibitors of Fructose-1,6-bisphosphate Aldolase from Giardia Lamblia: Coupling assay counterscreen; activity change, negative = inhibition, % at 58.2 µM, hits read low; coupling enzyme system counterscreen, AmpLite Red fluorescence; hit rate 0.67% among 290,000; AID 2472, 2010; in the data active = activity change below about -30%
#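 Final compound at 57.5 uM, incubated 10 min at RT with coupling enzyme reagent (glyceraldehyde-3-phosphate), then 20 min with substrate and AmpLite Red detection. Fluorescence read at 525/598 nm; tests interference with the coupling assay, not aldolase inhibition.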
# Tau ThT inhib – qHTS for Inhibitors of Tau Fibril Formation, Thioflavin T Binding | Microtubule-associated protein tau (Homo sapiens), P10636 | recombinant tau K18 P301L, heparin-induced fibrillization, ThT fluorescence | Potency, µM (doses to about 57.4 µM), inactives show at the top dose activity, negative = inhibition, usual class: inhibitors | hit rate 2.1% among 270,000; also: potency is read from the fitted curve at half-maximal effect; nearly all actives have a fitted effect of over 55% in size
# Target sequence (P10636 561-689 P618L limits assumed): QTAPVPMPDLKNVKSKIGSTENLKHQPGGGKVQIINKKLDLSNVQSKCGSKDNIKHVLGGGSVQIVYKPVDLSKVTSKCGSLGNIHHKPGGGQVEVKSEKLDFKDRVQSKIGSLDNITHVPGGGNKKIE
#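 K18 P301L tau (15 uM + 0.24 uM Alexa 594-tagged), heparin 20 uM, NaOAc pH 7, 6 h 37 C; ThT 30 uM, 1 h RT, ex 450/em 510 nm.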
# Tau fibril FP – qHTS for Inhibitors of Tau Fibril Formation, Fluorescence Polarization; Microtubule-associated protein tau (Homo sapiens), P10636; K18 P301L tau heparin fibrillization, Alexa594 FP, 6 h; Potency, µM (doses to about 57.7 µM), without a hit: top-dose activity, negative = inhibition, hits mostly inhibitors; hit rate 0.39% among 280,000; AID 1468, 2008; also: potency is read from the fitted curve at half-maximal effect; nearly all actives have a fitted effect of over 55% in size
#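 Recombinant K18 P301L […], labeled with Alexa 594 at 0.24 uM over 15 uM unlabeled; heparin inducer 20 uM final; 37 C, 6 hr; FP endpoint.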
# Sfp inh – qHTS Assay for Inhibitors of Bacillus subtilis Sfp phosphopantetheinyl transferase (PPTase); 4'-phosphopantetheinyl transferase ffp (Bacillus subtilis), Q9F4F7; Biochemical Sfp PPTase activity, qHTS; Potency, µM, without a hit: largest response in the series, negative = inhibition, most hits filed as inhibitors; hit rate 3.5% among 310,000;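 also: the enzyme is Sfp with the accession as filed and its product quenches rhodamine fluorescence; potency is read from the fitted curve at half-maximal effect; 0% = enzyme reaction without inhibitor and -100% = no enzyme wells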
#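 Fluorescence-quenching assay: 15 nM Sfp-PPTase preincubated 15 min at room temperature with compound, then 5 uM rhodamine-CoA and 12.5 uM BHQ-2-labelled YbbR peptide added. Fluorescence (ex 525/em 598 nm) read at start and after 30 min; difference gives rate.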
# Tau fluor cs – Counterscreen qHTS for Inhibitors of Tau Fibril Formation, Fluorescence Polarization; tau K18 P301L (four-repeat tau fragment) Alexa594 fluorescence, heparin fibrillization; Potency, µM (series often up to 57.7 µM), without a hit: top-dose activity change, negative = decrease; hit rate 0.93% among 280,000; also: potency is read from the fitted curve at half-maximal effect; nearly all actives have a fitted effect of over 55% in size
#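 Human K18 P301L tau (15 uM unlabeled plus 0.24 uM Alexa 594-labeled, final) in 100 mM sodium acetate pH 7 was mixed with compound and 20 uM heparin and incubated 6 hr at 37 C.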
# The depositor's hits bear a star; ? = inconclusive; . = no result shown; [ ] = remark or other dose. Unless noted, calls follow the shape of the dose curve; as a rule, active = well fitted curve in the direction sought with a large enough effect; inconclusive = small, poorly fitted or top-dose-only effect, or another doubt; inactive = no such curve, though single readings can be large; an effect the other way counts as inactive or inconclusive. Unless noted, % is scaled to controls: 0 for no effect and ±100 for the full control effect.
SMILES,FBPA coupling cs,Tau ThT inhib,Tau fibril FP,Sfp inh,Tau fluor cs
CN(C)c1ccc(/C=N/NC(=O)c2ccccc2O)o1,-6.6,?,-0.4%,15.8µM*,-8.7%
COc1ccc(N2C(=O)CC(Nc3ccc(C)cc3)C2=O)cc1 (stereo not drawn),5.4,-14.3%,5.7%,16.7%,-6.2%
Cc1ccc(-c2noc(C(C)NS(=O)(=O)c3ccc(C)cc3)n2)cc1 (stereo not drawn),.,-5.3%,-2.5%,.,-18.1%
CC(=O)Nc1ccc(N=Cc2nc(-c3ccc(C)cc3)oc2O)cc1,2.3,4.47µM*,0.8%,6.2%,?
C/C(=N\NC(=O)c1ccc(Br)cc1)C1C(=O)c2ccccc2C1=O,1.0,3.98µM*,?,1.5%,?
c1ccc(CNc2nc3ccccc3n2CCN2CCOCC2)nc1,0.7,-1.8%,-2.7%,89.1µM*,-0.3%
Cc1ccc(NC(=O)CCN2CCN(C/C=C/c3ccccc3)CC2)cc1,0.4,-5.2%,-5.6%,12.4%,-14.1%
Cc1ccc(S(=O)(=O)c2nnn3c2nc(NCc2ccc(F)cc2)c2sccc23)cc1C,.,1.2%,?,.,-25.2%
C#CCOc1ccc(Cl)cc1/C=C1/C(=O)ON=C1C,2.7,.,.,50.1µM*,.
COc1cccc(CNc2ccccc2O)c1OCc1ccccc1F,-17.8,?,0.1%,50.1µM*,?
N#CC1=C(N)SC2(CCCCC2)SC1c1ccccc1 (stereo not drawn),-0.4,?,-17.9%,10µM*,-14.9%
COc1cc(Nc2nc(-c3ccccc3)c3cc(C)ccc3n2)cc(OC)c1OC,-6.4,15.8µM*,?,-25.7%,?
Cc1sc2nc(SCC(=O)NCc3ccco3)n(C)c(=O)c2c1C,2.7,-5.4%,1.1%,9.6%,-3.8%
CC(Cc1n[nH]c(=S)n1N)c1ccccc1 (stereo not drawn),-0.4,.,.,56.2µM*,.
CC(C)NC(=O)CC(c1ccccc1)c1cc(Br)ccc1O (stereo not drawn),0.4,-8.6%,2.0%,100µM*,-20.1%
Cc1ccc(-c2nn(-c3ccccc3)cc2C(=O)Nc2ccc(C(=O)O)cc2)cc1,-0.5,11.5%,3.2%,4.6%,-9.9%
CC[C@H]1C(c2ccccc2)=NN(c2ccccc2)[C@@H]1CO,-0.1,-18.9%[81.4 µM],?,-2.9%,?
N#Cc1ccccc1-c1ccc2ncnc(NCCN3CCOCC3)c2c1,1.5,.,.,37.4%,.
COc1ccc(Cn2c(C(=O)O)c(CNCc3ccccc3F)c3ccc(OC)cc32)cc1,.,-4.6%,1.7%,.,-10.9%
CN(C)c1ccc(NC(=O)C2C3C=CC(C3)C2C(=O)O)cc1 (stereo not drawn),-8.1,.,.,50.1µM*,.
COc1ccc(NC(=O)CSc2nnc(-c3ccccc3)n2Cc2ccco2)c(OC)c1,-2.7,-13.3%,-9.6%,?,-8.7%
CCC1=C[C@@H]2CN(C1)Cc1c([nH]c3ccccc13)[C@@](C(=O)OC)(c1cc3c(cc1OC)N(C)[C@@H]1[C@@](O)(C(=O)OC)[C@H](OC(C)=O)[C@]4(CC)C=CCN5CC[C@]31[C@@H]54)C2,.,.,.,70.8µM*,.
COC(=O)c1c(NC(=O)c2c(C)noc2C)sc2c1CCCCCC2,1.5,5.4%,0.8%,9.9%,4.2%
CCc1nnc(NS(=O)(=O)c2ccc(NC(=O)/C=C/c3ccccc3Cl)cc2)s1,0.5,-1.9%,-6.4%,21.5%,-25.4%
Cc1ccccc1Cn1cc(S(=O)(=O)c2ccc(F)cc2)c(=O)c2cc3c(cc21)OCO3,.,-1.1%,2.6%,.,-4.3%
SMILES,FBPA coupling cs,Tau ThT inhib,Tau fibril FP,Sfp inh,Tau fluor cs
COc1cccc(C(=O)NNC(=O)Cc2csc(N)n2)c1,-1.7,-3.3%,-2.2%,56.2µM*,0.3%
C/C=C/COC(=O)c1[nH]c2c(c1C)C(=O)CC(c1ccco1)C2 (stereo not drawn),1.9,?,-7.1%,50.1µM*,-17.6%
CC(C)c1cccc2nc3c(c([Si](C)(C)C)c12)Cn1c-3cccc1=O,-10.5,?,-10.1%,?,-14.0%
C=CCC(Nc1ccc(OC)cc1)C(=O)OCC (stereo not drawn),1.5,3.2%,0.9%,3.8%,2.6%
O=C1Nc2ccccc2/C1=N/N=C/c1ccc(-c2ccc([N+](=O)[O-])cc2)o1,0.2,2.82µM*,2.6%,7.2%,-28.0%
O=c1cnc2cncnc2n1Cc1ccc(F)cc1,2.5,.,.,6.9%,.
O=C(OCCN1CCCCC1)c1ccc(Cl)cc1,0.4,-8.6%,-9.5%,89.1µM*,-8.1%
C/C(=N\Nc1ccc(C(=O)O)cc1)c1ccc(Cl)s1,0.7,.,.,10µM*,.
COc1ccc2nc(/C=N/NC(=O)[C@@H]3CCCN3C(=O)OC(C)(C)C)ccc2c1,-1.9,-10.7%,6.2%,89.1µM*,-10.4%
COc1ccc(-c2coc3c(OC)c(OC)cc(O)c3c2=O)cc1,3.9,?,-3.7%,-30.1%,-18.4%
CC1(C)Cc2c(c(N3CCOCC3)nc3sc(C(=O)Nc4cccc(Cl)c4)c(N)c23)CO1,1.3,.,.,44.7µM*,.
O=C1OC(c2ccccc2)=N/C1=C\C=C\c1ccco1,3.9,14.1µM*,-4.4%,39.8µM*,-12.3%
COC(=O)C1=C(C(=O)OC)C2(OC1c1cccc(F)c1)C(=O)c1ccccc1C2=O (stereo not drawn),4.0,-12.2%,1.4%,79.4µM*,-9.6%
COCCNC(=O)c1cc2cc(Cl)cc(Cl)c2oc1=O,0.8,-8.3%,-8.6%,-1.2%,-5.7%
CCOC(=O)c1ccc(-c2ccc(/C=C(\C#N)C(=O)Nc3ccc(C)cc3OC)o2)cc1,.,?,2.9%,.,-4.4%
Cc1ccc(C(=O)N2CCc3cc(CNC(=O)c4ccccc4F)ccc32)cc1,.,-9.5%,-0.1%,.,-5.3%
N#CC(C#N)=c1ccc2c(c1)NC1(CCCCC1)N=2,-16.4,14.1µM*,25.1µM*,-17.1%,?
Cc1ccc(NC(=O)Cn2c(=O)n(CCCCC(=O)NCc3ccccc3Cl)c(=O)c3ccccc32)cc1C,.,12.6%,?,.,-30.0%
CC1=C(C#N)C(NC(=O)c2ccccc2)(C(F)(F)F)C(=O)N1 (stereo not drawn),.,-10.3%,3.1%,.,-10.6%

# Assay outcomes from PubChem.
